Assay outcomes from PubChem BioAssay.
Shown are actives, neighbours in structure and some others; about 6.7% of the full set was active somewhere.
GDH-TPI inh: inhibits GDH-TPI coupling enzymes, artifact for Mtb FBA screen; GDH-TPI coupled enzyme counterscreen, NADH absorbance; inhibition, % at 4.8 µM; 360,000 compounds, 1.2% hits; AID 588335; in the data active means inhibition above about 30%;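 further: 0% = DMSO wells and 100% = wells lacking the enzyme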
BoNT-F LC inh: blocks Botulinum neurotoxin F light chain protease | Multiplex microsphere protease cleavage assay, flow cytometry | inhibition, % at 10 µM | 360,000 compounds, 0.22% hits | AID 588497; in the data active means inhibition above about 35%, passing the limit was not always enough; inconclusive means no clear call, values can overlap the other calls; further: plate controls were buffer without enzyme for full effect and enzyme alone for no effect
Mtb FBA inh: Mtb fructose-bisphosphate aldolase inhibition | P9WQA3 | purified M. tuberculosis FBA, fluorescence read-out | inhibition, % at 1 µM | 360,000 compounds, 2.3% hits | AID 588726; in the data active means inhibition above about 27%;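 further: 0% = vehicle and 100% = reference inhibitor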
Target sequence (P9WQA3 whole entry, looked up): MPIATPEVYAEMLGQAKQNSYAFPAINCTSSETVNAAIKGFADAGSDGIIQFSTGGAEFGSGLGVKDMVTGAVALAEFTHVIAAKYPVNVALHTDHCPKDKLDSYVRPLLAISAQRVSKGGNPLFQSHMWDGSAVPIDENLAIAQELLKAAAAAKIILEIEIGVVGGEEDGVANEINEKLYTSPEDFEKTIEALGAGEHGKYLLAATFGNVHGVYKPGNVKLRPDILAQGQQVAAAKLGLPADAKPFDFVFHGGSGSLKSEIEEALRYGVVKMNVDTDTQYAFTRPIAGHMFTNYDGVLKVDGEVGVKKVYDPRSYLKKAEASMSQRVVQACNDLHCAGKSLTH
Bead autofluor: flagged as autofluorescent in microsphere protease counterscreen. compound autofluorescence counterscreen, microsphere flow cytometry; hits give high values. fluorescence intensity (no concentration beside the values). 360,000 compounds, 3.1% hits. AID 624483; in the data active means fluorescence intensity above about 16000; inconclusive means no clear call, values can overlap the other calls
BoNT A protease: BoNT A light chain protease inhibition | 360,000 compounds, 0.17% hits | inhibition, % at 10 µM | AID 588499 | multiplex microsphere protease substrate cleavage, flow cytometry; further: plate controls were buffer without enzyme for full effect and enzyme alone for no effect
Anthrax LF inh2: blocks Bacillus anthracis lethal factor protease. P15917. multiplex microsphere protease cleavage assay, LF. inhibition, % at 10 µM. 360,000 compounds, 0.12% hits. AID 588501; further: plate controls were buffer without enzyme for full effect and enzyme alone for no effect
Starred values were filed as active, the others as inactive; u = inconclusive; x = not tested or not shown; + = active, no number. Unless noted, no stated cut-off is given here; in the data, active means inhibition above about 30%; inconclusive means no clear call, values can overlap the other calls; inactive means below that.

SMILES | GDH-TPI inh | BoNT-F LC inh | Mtb FBA inh | Bead autofluor | BoNT A protease | Anthrax LF inh2
CCc1sc(NS(C)(=O)=O)nc1-c1ccccc1 | 3 | -3 | -4 | 23262* | -1 | -4
COc1ccc(C(=O)N/C(=C\c2ccc(Cl)cc2)C(=O)NCc2ccncc2)cc1 | -12 | -6 | -2 | 3631 | 0 | -5
O=C(Nc1ccc2c(c1)OCO2)c1cccs1 | 14 | -4 | -1 | 11138 | 2 | 0
O=C(NCc1nnnn1-c1cccc(F)c1)c1ccc(S(=O)(=O)N2CCOCC2)cc1 | 3 | -56 | 4 | 10511 | -35 | -9
COc1cccc(CNC(=O)c2nnn(CC(=O)Nc3ccc(C)c(C)c3)c2N)c1 | -7 | -4 | 3 | 5305 | -1 | -3
Cc1ccc(C)c(NC(=O)CSc2nnc(-c3ccncc3)n2N)c1 | -11 | -5 | 2 | 21109* | -5 | 0
COc1ccc2c(c1)CCc1c-2n[nH]c1C(=O)O | 10 | -2 | 15 | 3555 | 0 | -4
CC1=C(C(=O)OCc2ccccc2)C(c2ccc(C#N)cc2)NC(=O)N1CCCC(=O)O (stereo not drawn) | 4 | -4 | -2 | 4034 | -1 | 2
O=C1CC(C(=O)N2CCC3(CC2)OCCO3)CN1CCc1ccccc1 (stereo not drawn) | 0 | -2 | 1 | 2835 | -1 | 2
COc1ccc(-n2cc(-c3ccccc3)c3c(N4CCN(CCO)CC4)ncnc32)cc1 | 1 | 8 | 3 | 20444* | 7 | -2
COc1ccc(-n2c(Cc3cccn3C)nnc2SCC(=O)Nc2cc(Cl)ccc2OC)cc1 | 5 | -2 | 0 | 6096 | -1 | 1
CC(O)c1cccc(NC2=CC(=O)CC(C)(C)C2)c1 (stereo not drawn) | 7 | 1 | 1 | 22635* | 2 | -4
CC(C)(C)OC(=O)C1=CC[C@@H](c2ccc(Cl)c(Cl)c2)N(S(=O)(=O)c2ccc(F)cc2)[C@H]1c1cccc(F)c1 | x | -6 | -4 | 5745 | 0 | -3
O=C(COc1ccc(Br)cc1Br)NC(=O)NC1CCCC1 | -7 | -1 | -4 | 4584 | -1 | -2
CCOc1nc(Nc2ccccc2)nc(OCC)n1 | 1 | 0 | 0 | 3872 | -1 | 4
Nc1nonc1-c1nc2ccccc2n1CC(=O)Nc1ccccc1 | 22 | 3 | 0 | 2980 | 0 | 4
COc1cccc(C2=NOC(C(=O)Nc3cc(OC)c(OC)c(OC)c3)C2)c1 (stereo not drawn) | -1 | -3 | -1 | 21270* | -3 | -4
CC1Cc2ccccc2N1C(=O)c1ccc2c(c1)OCO2 (stereo not drawn) | 4 | 15 | 10 | 5941 | 2 | 1
COc1ccccc1-c1c(C)oc2c(CN3CCCC(C)C3)c(O)ccc2c1=O (stereo not drawn) | 21 | 8 | + | 3449 | -3 | -1
CCOC(=O)c1cc(OC(=O)c2ccccc2)n(-c2ccccc2)n1 | 3 | -1 | 1 | 23849* | -1 | 0
Cc1ccc(-c2cnc3c(c2)C(=O)N([C@H](C)CO)C[C@@H](C)[C@@H](CN(C)C(=O)Cc2ccccc2)O3)cc1 | 5 | 2 | 7 | 3617 | 0 | -2
CCc1nn(CC(=O)NCCN2CCOCC2)c(=O)c2cc3c(OC)cccc3n12 | 14 | -10 | + | 6349 | -7 | 0
CCC(C)(C)NC(=O)C(c1ccncc1)N(C(=O)c1sc(C)nc1C)c1ccc(C)cc1 (stereo not drawn) | -3 | 3 | 0 | 4347 | 0 | 4
CCN(CC)C(=O)C1CCCN(C/C=C/c2ccccc2)C1 (stereo not drawn) | 0 | -6 | 1 | 25287* | -6 | -2
CC(=O)c1ccc(N2CCN(C(=O)CNC(=O)c3ccc(Br)o3)CC2)cc1 | 32* | 1 | 0 | 3656 | 0 | 0
SMILES | GDH-TPI inh | BoNT-F LC inh | Mtb FBA inh | Bead autofluor | BoNT A protease | Anthrax LF inh2
Cc1onc(-c2ccccc2Cl)c1C(=O)Nc1cccnc1 | 1 | 0 | 1 | 20230* | 1 | 1
Cc1ccc2[nH]c(=O)c(COC(=O)C3CCCO3)cc2c1 (stereo not drawn) | 18 | -19 | 0 | 2174 | 0 | 1
Cc1ccc(C)c(N)c1 | 2 | -2 | -1 | 5055 | 0 | -2
Nc1cc(=O)[nH]c(SCC(=O)c2ccc(O)cc2O)n1 | 34* | 21 | -2 | 3789 | 0 | -8
CCN(CC)S(=O)(=O)c1cccc(-c2nnc(SC(C)C(=O)NCCC3=CCCCC3)o2)c1 (stereo not drawn) | -1 | 2 | 1 | 22080* | 2 | 0
CC[C@]12c3[nH]c4cc(-c5ccco5)ccc4c3CCN1C(=O)[C@@H](CC(=O)NCc1ccc(OC)c(OC)c1)C[C@@H]2C(=O)N1CCN(C(=O)c2ccco2)CC1 | 22 | 1 | 14 | 4102 | 0 | -8
COCCn1c(Cc2ccccc2)nnc1SCC(=O)N(C)C | -11 | 2 | -2 | 21939* | 1 | 1
COc1ccc(C(=O)Nc2ccccc2-c2nnn(CC(=O)Nc3ccc4c(c3)OCCO4)n2)cc1 | 1 | -1 | -3 | 20699* | -1 | 0
COc1ccc2cc3cc(C(=O)Nc4ccccc4N4CCN(C)CC4)oc3nc2c1 | 22 | 4 | 1 | 3953 | 2 | 0
Cc1cccc(-c2nnc(SCc3nc4ccccc4[nH]3)n2Cc2ccco2)c1 | -3 | 7 | -2 | 3164 | -1 | 2
CN(C)c1ccc(C2/C(=C(/O)c3ccccc3)C(=O)C(=O)N2CCCC(=O)O)cc1 (stereo not drawn) | 31* | 2 | -2 | 4773 | -1 | -2
COc1ccc(Nc2oc(-c3ccco3)nc2S(=O)(=O)c2ccc(F)cc2)cc1 | 4 | -1 | -1 | 2489 | 0 | 0
Oc1cccc2ccc(Nc3ccccn3)nc12 | 15 | 26 | -5 | 11243 | 10 | 34*
CCN(CC)c1ccc(/C=C2\CCC(/C=C(\C#N)C(=O)Nc3ccccc3F)=C2N2CCOCC2)cc1 | 2 | -18 | -3 | 3080 | 40* | 9
COc1ccccc1-c1coc2c(CN3CCN(CCO)CC3)c(O)ccc2c1=O | 16 | 0 | 152* | u | -1 | 1
COc1cccc(NC(=O)C(=O)NCc2ccncc2)c1 | -1 | -2 | 2 | 2676 | 0 | -3
CCCC(=O)Nc1nnc(/C=C/c2ccc(OC)cc2)s1 | 22 | -6 | 11 | 4155 | -2 | -11
O=C(c1ccco1)c1cc2c(ccc3ccccc32)oc1=O | 14 | 3 | 4 | 22410* | 3 | 3
Cc1c(CC(=O)O)c(=O)oc2cc(OCc3nn[nH]n3)ccc12 | 11 | -3 | + | 3264 | 0 | 1
Cc1cc(-c2c(C(=O)N3CCOCC3)c(C)nn2-c2cccc(C(F)(F)F)c2)no1 | -9 | u | -2 | 4002 | u | 2
CCN(CC)Cc1c(O)ccc2c(=O)c(-c3ccc4c(c3)OCCO4)coc12 | 31* | -5 | 23 | 3520 | 1 | -1
O=C(c1ccc(Cl)c(S(=O)(=O)NCc2ccccc2)c1)N1CCN(c2ccccn2)CC1 | 5 | 0 | 2 | 18872* | 2 | 0
